The supplement of paper PMC10849652
About 7,900 targets were measured; listed, in parts, are those with a hit and a random draw of the rest. About 0.6% of all pairs of compound and target were hits.

Columns and labels:
Assay in all cases: log2 fold change, soluble protein after heating vs DMSO (PISA); higher = thermal stabilisation; K562 cells, 10 uM, 30 min; active = over 0.2 and 3.5 SD of the protein, either way, in both replicates (recomputed)
[1] = compound: CN1CCN(CCOc2cc(OC3CCOCC3)c3c(Nc4c(Cl)ccc5c4OCO5)ncnc3c2)CC1 [saracatinib]
How it was run: (§1)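 Thermal stability values are relative to control samples and come from duplicates. They are expressed as log2 fold changes. For measurement, K562 cells (2×10^6 cells/mL) received 10 μM compound for 30 min, and aliquots were heated for 3 min over 48°C-58°C, pooled, and extracted at 4°C in PBS with 0.5% NP-40. Soluble protein, the supernatant after 21,000xg for 90 min, was quantified by TMTpro 16plex LC-MS/MS with equalised channel sums.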

[2] = compound: CN1CCN(c2nc(C3=C(c4c[nH]c5ccccc45)C(=O)NC3=O)c3ccccc3n2)CC1 [sotrastaurin]
How it was run: as §1

[3] = compound: CN1CC[C@H](c2c(O)cc(O)c3c(=O)cc(-c4ccccc4Cl)oc23)[C@H](O)C1 [alvocidib]
How it was run: as §1

[4] = compound: CN1CCc2c(c3ccccc3n2Cc2ccc(C(=O)NO)cc2)C1 [Tubastatin A]
How it was run: as §1

[5] = compound: CNC(=O)C1=CC=CC=C1NC2=NC(=NC=C2Cl)NC3=C(C=C(C=C3)N4CCOCC4)OC
How it was run: as §1

[6] = compound: CNC(=O)c1ccc(Nc2ncc(C(F)(F)F)c(NCc3nccnc3N(C)S(C)(=O)=O)n2)cc1 [defactinib]
How it was run: as §1

[7] = compound: CNCc1ccc(-c2[nH]c3cc(F)cc4c3c2CCNC4=O)cc1 [rucaparib]
How it was run: as §1

[8] = compound: CNc1nc(-c2ccc3c(N)n[nH]c3c2)cc(N2C[C@@H](C(=O)NC3CCCCC3)CC[C@H]2C)n1
How it was run: as §1

[9] = compound: COC(=O)N[C@@H](C)CNc1nccc(-c2cn(C(C)C)nc2-c2cc(Cl)cc(NS(C)(=O)=O)c2F)n1 [encorafenib]
How it was run: as §1

[10] = compound: COC(=O)[C@H](CCSC)NC(=O)C1=C(C=C(C=C1)NC[C@H](CS)N)C2=CC=CC=C2
How it was run: as §1

[11] = compound: COC1=CC=C(C=C1)CN2C=CC3=C2C=C(C=C3)C(=O)NO
How it was run: as §1

[12] = compound: CON(C)C(=O)N1N=C(c2cc(F)ccc2F)S[C@@]1(CCCN)c1ccccc1 [filanesib]
How it was run: as §1

[13] = compound: CO[C@H]1C[C@@H]2CC[C@@H](C)[C@@](O)(O2)C(=O)C(=O)N2CCCC[C@H]2C(=O)O[C@H]([C@H](C)C[C@@H]2CC[C@H](n3cnnn3)[C@H](OC)C2)CC(=O)[C@H](C)/C=C(\C)[C@@H](O)[C@@H](OC)C(=O)[C@H](C)C[C@H](C)/C=C/C=C/C=C/1C [zotarolimus]
How it was run: as §1

[14] = compound: COc1cc(C(=O)O)ccc1NC(=O)[C@@H]1N[C@@H](CC(C)(C)C)[C@](C#N)(c2ccc(Cl)cc2F)[C@H]1c1cccc(Cl)c1F [idasanutlin]
How it was run: as §1

[15] = compound: COc1cc(Nc2ncc3c(n2)-c2ccc(Cl)cc2C(c2c(F)cccc2OC)=NC3)ccc1C(=O)O [alisertib]
How it was run: as §1

[16] = compound: COc1cc2nc(-c3cc(F)ccc3O)nc(N[C@@H]3CNC[C@H]3C(C)(C)O)c2cc1OC
How it was run: as §1

[17] = compound: COc1cc2ncnc(Nc3ccc(F)c(Cl)c3)c2cc1OCCCN1CCOCC1 [gefitinib]
How it was run: as §1

[18] = compound: COc1cccc2cc(-c3nc([C@H]4CC[C@H](C(=O)O)CC4)n4ncnc(N)c34)[nH]c12
How it was run: as §1

[19] = compound: CS(=O)(=O)CCNCc1ccc(-c2ccc3ncnc(Nc4ccc(OCc5cccc(F)c5)c(Cl)c4)c3c2)o1 [lapatinib]
How it was run: as §1

[20] = compound: CS(=O)(=O)N1CCN(Cc2cc3nc(-c4cccc5[nH]ncc45)nc(N4CCOCC4)c3s2)CC1 [pictilisib]
How it was run: as §1

Measured: log2 fold change

SMAD9 (UniProt O15198)
Chain of UniProt O15198 (O15198 whole entry, looked up): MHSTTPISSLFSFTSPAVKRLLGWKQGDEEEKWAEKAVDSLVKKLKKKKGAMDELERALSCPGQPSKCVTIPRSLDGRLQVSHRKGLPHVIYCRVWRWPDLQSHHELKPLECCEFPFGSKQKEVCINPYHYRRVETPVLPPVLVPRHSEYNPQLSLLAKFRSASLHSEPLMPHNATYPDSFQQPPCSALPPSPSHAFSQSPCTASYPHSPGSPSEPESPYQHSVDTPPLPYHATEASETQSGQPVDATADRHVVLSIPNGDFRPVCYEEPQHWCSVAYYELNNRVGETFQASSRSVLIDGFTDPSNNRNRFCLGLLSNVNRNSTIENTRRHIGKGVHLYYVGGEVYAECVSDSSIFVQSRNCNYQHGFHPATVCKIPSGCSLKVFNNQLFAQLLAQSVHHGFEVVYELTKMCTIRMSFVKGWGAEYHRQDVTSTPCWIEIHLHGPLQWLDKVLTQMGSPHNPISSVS
inactive: [1] 0.076 | [2] 0.078 | [3] -0.065 | [4] -0.003 | [5] -0.013 | [6] -0.076 | [7] -0.094 | [8] 0.055 | [9] -0.001 | [10] -0.049 | [11] -0.002 | [12] 0.009 | [13] -0.033 | [14] -0.132 | [15] -0.014 | [16] -0.012 | [17] 0.066 | [18] -0.005 | [19] 0.051 | [20] 0.148

STOM (UniProt P27105)
Chain of UniProt P27105 (P27105 whole entry, looked up): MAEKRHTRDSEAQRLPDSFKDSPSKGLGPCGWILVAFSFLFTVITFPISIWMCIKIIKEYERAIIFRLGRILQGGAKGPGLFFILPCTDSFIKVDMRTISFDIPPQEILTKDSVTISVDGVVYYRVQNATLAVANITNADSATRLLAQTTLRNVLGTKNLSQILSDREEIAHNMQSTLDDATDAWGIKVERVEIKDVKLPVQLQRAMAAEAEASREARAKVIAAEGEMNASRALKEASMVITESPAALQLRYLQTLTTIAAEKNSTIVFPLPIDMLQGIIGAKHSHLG
inactive: [1] -0.015 | [2] 0.039 | [3] 0.169 | [4] 0.016 | [5] -0.019 | [6] 0.068 | [7] 0.006 | [8] -0.03 | [9] 0.016 | [10] 0.002 | [11] 0.004 | [12] -0.068 | [13] -0.083 | [14] 0.046 | [15] -0.154 | [16] -0.045 | [17] -0.062 | [18] -0.004 | [19] 0.067 | [20] -0.022

SLC35A1 (UniProt P78382)
Chain of UniProt P78382 (P78382 whole entry, looked up): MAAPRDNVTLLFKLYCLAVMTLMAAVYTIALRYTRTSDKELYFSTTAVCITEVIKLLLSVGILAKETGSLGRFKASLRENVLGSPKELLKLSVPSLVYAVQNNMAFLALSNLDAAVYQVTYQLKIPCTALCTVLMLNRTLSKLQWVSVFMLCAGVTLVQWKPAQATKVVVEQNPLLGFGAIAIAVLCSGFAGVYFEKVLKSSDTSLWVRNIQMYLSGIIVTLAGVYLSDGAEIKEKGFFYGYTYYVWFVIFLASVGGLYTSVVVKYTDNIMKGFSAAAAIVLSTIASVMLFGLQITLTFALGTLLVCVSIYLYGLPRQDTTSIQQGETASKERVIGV
inactive: [1] 0.038 | [2] 0.015 | [3] 0.006 | [4] -0.038 | [5] -0.016 | [6] -0.198 | [7] 0.048 | [8] -0.112 | [9] 0.043 | [10] -0.211 | [11] 0.048 | [12] -0.021 | [13] -0.138 | [14] -0.051 | [15] -0.063 | [16] -0.097 | [17] 0.06 | [18] 0.06 | [19] -0.028

STRN (UniProt O43815)
Chain of UniProt O43815 (O43815 whole entry, looked up): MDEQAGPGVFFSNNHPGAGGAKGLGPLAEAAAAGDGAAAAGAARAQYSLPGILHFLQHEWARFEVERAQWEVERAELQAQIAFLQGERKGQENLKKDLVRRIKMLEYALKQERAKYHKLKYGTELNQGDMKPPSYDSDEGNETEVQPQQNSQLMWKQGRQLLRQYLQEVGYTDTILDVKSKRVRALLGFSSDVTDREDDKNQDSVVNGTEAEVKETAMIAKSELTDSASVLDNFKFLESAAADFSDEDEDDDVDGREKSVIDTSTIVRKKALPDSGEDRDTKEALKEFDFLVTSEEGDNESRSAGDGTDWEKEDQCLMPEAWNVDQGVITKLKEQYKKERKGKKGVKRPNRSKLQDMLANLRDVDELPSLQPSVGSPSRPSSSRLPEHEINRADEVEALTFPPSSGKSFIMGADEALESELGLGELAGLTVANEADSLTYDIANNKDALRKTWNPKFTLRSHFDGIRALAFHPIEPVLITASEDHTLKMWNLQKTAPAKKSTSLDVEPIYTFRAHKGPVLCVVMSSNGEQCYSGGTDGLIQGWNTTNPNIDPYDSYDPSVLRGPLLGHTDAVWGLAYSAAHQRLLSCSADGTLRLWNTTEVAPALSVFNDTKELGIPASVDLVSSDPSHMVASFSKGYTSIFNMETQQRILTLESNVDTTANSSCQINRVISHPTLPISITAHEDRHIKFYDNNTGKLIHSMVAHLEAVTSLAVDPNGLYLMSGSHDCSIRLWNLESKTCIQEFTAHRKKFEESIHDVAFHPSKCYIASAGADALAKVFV
inactive: [1] 0.022 | [2] 0.026 | [3] -0.097 | [4] 0.013 | [5] -0.007 | [6] -0.076 | [7] -0.007 | [8] -0.026 | [9] 0.017 | [10] -0.017 | [11] -0.002 | [12] -0.002 | [13] 0.052 | [14] -0.018 | [15] -0.083 | [16] -0.003 | [17] 0.02 | [18] 0.017 | [19] 0.015 | [20] 0.006

SRPRB (UniProt Q9Y5M8)
Chain of UniProt Q9Y5M8 (Q9Y5M8 whole entry, looked up): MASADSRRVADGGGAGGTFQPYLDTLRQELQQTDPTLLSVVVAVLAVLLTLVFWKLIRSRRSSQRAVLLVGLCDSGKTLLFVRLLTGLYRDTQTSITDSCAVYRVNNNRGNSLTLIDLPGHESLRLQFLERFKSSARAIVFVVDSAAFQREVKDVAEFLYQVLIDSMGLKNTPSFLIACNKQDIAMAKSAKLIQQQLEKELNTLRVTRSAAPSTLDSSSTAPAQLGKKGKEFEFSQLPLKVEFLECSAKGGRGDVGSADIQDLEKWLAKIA
inactive: [1] -0.03 | [2] -0.036 | [3] 0.002 | [4] 0.004 | [5] 0.087 | [6] 0.026 | [7] 0.151 | [8] 0.032 | [9] -0.013 | [10] -0.064 | [11] 0.133 | [12] -0.076 | [13] 0.018 | [14] -0.11 | [15] -0.021 | [16] 0.136 | [17] -0.001 | [18] -0.03 | [19] 0.048 | [20] -0.022

TIMM21 (UniProt Q9BVV7)
inactive: [1] 0 | [2] -0.001 | [3] -0.05 | [4] -0.048 | [5] -0.025 | [6] -0.007 | [7] -0.04 | [8] -0.016 | [9] 0.063 | [10] 0.051 | [11] -0.038 | [12] -0.171 | [13] 0.03 | [14] -0.078 | [15] 0.054 | [16] -0.205 | [17] -0.006 | [18] 0.01 | [19] -0.008 | [20] 0.055

SLC39A11 (UniProt Q8N1S5)
Chain of UniProt Q8N1S5 (Q8N1S5 whole entry, looked up): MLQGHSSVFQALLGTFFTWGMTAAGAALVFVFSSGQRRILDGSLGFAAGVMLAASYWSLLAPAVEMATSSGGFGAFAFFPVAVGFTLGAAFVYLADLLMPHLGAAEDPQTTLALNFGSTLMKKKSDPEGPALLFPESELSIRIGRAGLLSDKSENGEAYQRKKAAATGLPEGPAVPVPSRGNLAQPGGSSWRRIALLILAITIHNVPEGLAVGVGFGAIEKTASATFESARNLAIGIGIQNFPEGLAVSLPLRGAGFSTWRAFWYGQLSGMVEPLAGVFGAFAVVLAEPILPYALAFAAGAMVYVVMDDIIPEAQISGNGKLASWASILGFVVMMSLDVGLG
active: [7] -0.518
inactive: [1] 0.098 | [2] 0.127 | [3] 0.02 | [4] -0.164 | [5] -0.223 | [6] 0.074 | [8] -0.015 | [9] -0.077 | [10] -0.082 | [11] -0.014 | [12] -0.01 | [13] -0.078 | [14] -0.056 | [15] -0.113 | [16] -0.04 | [17] 0.001 | [18] 0.047 | [19] -0.038 | [20] -0.117

SNX11 (UniProt Q9Y5W9)
Chain of UniProt Q9Y5W9 (Q9Y5W9 whole entry, looked up): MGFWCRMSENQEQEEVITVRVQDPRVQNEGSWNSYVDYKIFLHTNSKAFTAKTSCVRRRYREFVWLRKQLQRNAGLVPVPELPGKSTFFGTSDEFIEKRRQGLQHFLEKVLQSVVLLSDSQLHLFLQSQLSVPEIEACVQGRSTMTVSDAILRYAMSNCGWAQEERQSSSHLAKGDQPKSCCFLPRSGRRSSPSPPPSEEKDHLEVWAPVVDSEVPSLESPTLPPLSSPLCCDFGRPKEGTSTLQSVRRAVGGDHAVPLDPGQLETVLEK
inactive: [1] -0.055 | [2] -0.055 | [3] -0.135 | [4] -0.014 | [5] 0.011 | [6] -0.02 | [7] -0.001 | [8] 0.055 | [9] -0.074 | [10] 0.002 | [11] 0.025 | [12] -0.128 | [13] 0.043 | [14] -0.008 | [15] -0.062 | [16] -0.15 | [17] -0.05 | [18] 0.038 | [19] 0.014 | [20] -0.173

SSR4 (UniProt P51571)
inactive: [1] -0.008 | [2] 0.013 | [3] -0.035 | [4] 0.006 | [5] 0.014 | [6] 0.015 | [7] 0 | [8] 0.004 | [9] -0.028 | [10] -0.007 | [11] -0.015 | [12] -0.052 | [13] 0.036 | [14] -0.012 | [15] -0.004 | [16] 0.08 | [17] -0.023 | [18] 0.047 | [19] -0.05 | [20] 0.106

TMBIM6 isoform 2 (UniProt P55061)
Chain of UniProt P55061 (P55061 whole entry, looked up): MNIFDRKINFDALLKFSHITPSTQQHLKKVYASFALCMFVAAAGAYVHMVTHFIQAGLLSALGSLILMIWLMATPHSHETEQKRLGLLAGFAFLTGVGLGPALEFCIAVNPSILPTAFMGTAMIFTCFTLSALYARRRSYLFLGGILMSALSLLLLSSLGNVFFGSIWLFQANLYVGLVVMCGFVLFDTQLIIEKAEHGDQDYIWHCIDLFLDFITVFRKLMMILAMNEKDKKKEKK
active: [14] -0.51 | [16] -0.535
inactive: [1] 0.08 | [2] -0.029 | [3] -0.027 | [4] 0.062 | [5] -0.004 | [6] -0.007 | [7] -0.065 | [8] -0.006 | [9] -0.005 | [10] 0.039 | [11] -0.007 | [12] -0.233 | [13] -0.099 | [15] -0.27 | [17] -0.087 | [18] -0.165 | [19] -0.196

TJP2 isoform 7 (UniProt Q9UDY2)
inactive: [1] -0.074 | [2] -0.151 | [3] -0.067 | [4] 0.047 | [5] -0.06 | [6] -0.211 | [7] 0.051 | [8] 0.054 | [9] 0.066 | [10] -0.097 | [11] 0.019 | [12] 0.093 | [13] 0.068 | [14] -0.017 | [15] -0.151 | [16] -0.091 | [17] 0.042 | [18] 0.012 | [19] 0.008 | [20] 0.067

SLK isoform 2 (UniProt Q9H2G2)
inactive: [1] -0.015 | [2] -0.192 | [3] -0.031 | [4] 0.025 | [5] 0.079 | [6] -0.089 | [7] 0.048 | [8] 0.02 | [9] 0.052 | [10] 0.012 | [11] 0.001 | [12] 0.042 | [13] -0.007 | [14] -0.008 | [15] -0.045 | [16] -0.103 | [17] 0.025 | [18] -0.079 | [19] -0.193
active: [20] 0.212

SLC38A2 (UniProt Q96QD8)
Chain of UniProt Q96QD8 (Q96QD8 whole entry, looked up): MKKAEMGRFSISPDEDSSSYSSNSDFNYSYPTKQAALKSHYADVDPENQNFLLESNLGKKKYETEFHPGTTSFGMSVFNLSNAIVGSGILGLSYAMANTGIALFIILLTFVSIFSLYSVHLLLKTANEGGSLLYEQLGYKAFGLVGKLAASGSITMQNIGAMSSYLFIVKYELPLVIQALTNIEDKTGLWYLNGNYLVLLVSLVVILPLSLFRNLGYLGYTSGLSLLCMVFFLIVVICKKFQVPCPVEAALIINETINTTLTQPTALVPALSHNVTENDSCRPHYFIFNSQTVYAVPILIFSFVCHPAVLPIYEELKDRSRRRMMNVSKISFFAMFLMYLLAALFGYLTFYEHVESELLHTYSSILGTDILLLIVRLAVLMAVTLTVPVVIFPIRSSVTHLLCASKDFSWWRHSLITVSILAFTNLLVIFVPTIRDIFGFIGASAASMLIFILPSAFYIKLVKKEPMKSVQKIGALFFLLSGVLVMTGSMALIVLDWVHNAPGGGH
inactive: [1] -0.007 | [2] 0.027 | [3] 0 | [4] -0.043 | [5] 0.004 | [6] -0.034 | [7] -0.044 | [8] -0.188 | [9] 0.045 | [10] -0.024 | [11] -0.041 | [12] -0.205 | [13] 0.048 | [14] 0.011 | [15] -0.019 | [16] -0.122 | [17] -0.099 | [18] 0.097 | [19] -0.055

TBC1D15 isoform 3 (UniProt Q8TC07)
Chain of UniProt Q8TC07 (Q8TC07 whole entry, looked up): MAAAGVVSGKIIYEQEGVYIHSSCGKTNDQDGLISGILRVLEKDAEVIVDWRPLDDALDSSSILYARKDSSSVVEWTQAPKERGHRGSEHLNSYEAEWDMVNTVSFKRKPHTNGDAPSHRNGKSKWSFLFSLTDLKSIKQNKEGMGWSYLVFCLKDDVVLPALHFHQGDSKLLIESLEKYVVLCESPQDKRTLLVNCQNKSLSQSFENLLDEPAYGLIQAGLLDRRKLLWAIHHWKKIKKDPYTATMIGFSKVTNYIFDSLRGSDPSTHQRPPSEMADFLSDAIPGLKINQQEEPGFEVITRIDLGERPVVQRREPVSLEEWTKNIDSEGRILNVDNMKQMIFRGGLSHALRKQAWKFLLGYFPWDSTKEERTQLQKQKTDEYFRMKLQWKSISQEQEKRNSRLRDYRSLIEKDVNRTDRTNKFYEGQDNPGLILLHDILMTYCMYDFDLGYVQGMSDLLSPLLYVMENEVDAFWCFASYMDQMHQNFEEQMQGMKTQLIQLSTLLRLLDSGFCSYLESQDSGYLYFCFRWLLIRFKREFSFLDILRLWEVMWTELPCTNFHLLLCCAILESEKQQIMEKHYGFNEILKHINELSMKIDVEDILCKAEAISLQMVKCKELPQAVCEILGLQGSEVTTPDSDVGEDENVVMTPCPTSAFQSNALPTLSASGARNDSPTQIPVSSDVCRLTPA
inactive: [1] -0.01 | [2] -0.117 | [3] -0.054 | [4] -0.011 | [5] -0.014 | [6] -0.09 | [7] 0.059 | [8] -0.012 | [9] 0.068 | [10] -0.003 | [11] -0.063 | [12] 0 | [13] 0.039 | [14] -0.058 | [15] -0.052 | [16] -0.065 | [17] 0.015 | [18] -0.06 | [19] 0.032 | [20] -0.009

SLC27A2 (UniProt O14975)
Chain of UniProt O14975 (O14975 whole entry, looked up): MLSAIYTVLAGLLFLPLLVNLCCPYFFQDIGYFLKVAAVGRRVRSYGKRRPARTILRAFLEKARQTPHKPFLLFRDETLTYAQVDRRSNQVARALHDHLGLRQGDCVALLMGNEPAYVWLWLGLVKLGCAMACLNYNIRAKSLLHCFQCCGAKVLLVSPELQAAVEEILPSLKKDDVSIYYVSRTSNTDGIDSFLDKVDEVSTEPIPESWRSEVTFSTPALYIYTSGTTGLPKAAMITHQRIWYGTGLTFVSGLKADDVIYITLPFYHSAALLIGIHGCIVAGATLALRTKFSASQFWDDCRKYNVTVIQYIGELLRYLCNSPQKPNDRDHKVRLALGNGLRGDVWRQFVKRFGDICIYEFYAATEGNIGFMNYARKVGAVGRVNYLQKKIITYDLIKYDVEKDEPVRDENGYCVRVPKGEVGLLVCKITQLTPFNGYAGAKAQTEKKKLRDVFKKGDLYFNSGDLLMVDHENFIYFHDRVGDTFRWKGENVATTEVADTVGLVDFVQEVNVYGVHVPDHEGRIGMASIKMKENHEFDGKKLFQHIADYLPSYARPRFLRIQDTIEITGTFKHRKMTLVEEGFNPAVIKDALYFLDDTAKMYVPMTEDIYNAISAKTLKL
active: [8] 0.333
inactive: [1] 0 | [2] 0.005 | [3] -0.079 | [4] -0.015 | [5] 0.144 | [6] -0.006 | [7] 0.056 | [9] 0.015 | [10] -0.034 | [11] 0.089 | [12] -0.033 | [13] 0.032 | [14] 0.257 | [15] -0.034 | [16] 0.046 | [17] 0.156 | [18] -0.052 | [19] 0.112 | [20] 0.034

TGFBRAP1 (UniProt Q8WUH2)
inactive: [1] -0.124 | [2] 0.048 | [3] -0.008 | [4] 0.134 | [5] 0.047 | [6] -0.061 | [7] 0.097 | [8] -0.051 | [9] 0.076 | [10] -0.109 | [11] 0.092 | [12] -0.006 | [13] -0.031 | [14] -0.137 | [15] 0.046 | [16] 0.092 | [17] 0.047 | [18] -0.103 | [19] -0.098 | [20] -0.136
